# Reference: publication PMC7862700, “An all-to-all approach to the identification of sequence-specific readers for epigenetic DNA modifications on cytosine”
# Assays:
# Assay in all cases: DAPPL (digital affinity profiling via proximity ligation, sequencing); 10 mM Tris-HCl pH 7.5, 50 mM NaCl, 1 mM DTT, 4% glycerol, room temperature, 30 min; GST-TFs on glutathione beads, 16-mer random dsDNA library, 0.1% formaldehyde crosslink after washing; high values mean tight binding
# [1] = target: T1, FLI1 (Homo sapiens, UniProt Q01543 1-452); conditions: protein: recombinant; tags: N-terminal GST; dsDNA, one strand shown
# T1 sequence: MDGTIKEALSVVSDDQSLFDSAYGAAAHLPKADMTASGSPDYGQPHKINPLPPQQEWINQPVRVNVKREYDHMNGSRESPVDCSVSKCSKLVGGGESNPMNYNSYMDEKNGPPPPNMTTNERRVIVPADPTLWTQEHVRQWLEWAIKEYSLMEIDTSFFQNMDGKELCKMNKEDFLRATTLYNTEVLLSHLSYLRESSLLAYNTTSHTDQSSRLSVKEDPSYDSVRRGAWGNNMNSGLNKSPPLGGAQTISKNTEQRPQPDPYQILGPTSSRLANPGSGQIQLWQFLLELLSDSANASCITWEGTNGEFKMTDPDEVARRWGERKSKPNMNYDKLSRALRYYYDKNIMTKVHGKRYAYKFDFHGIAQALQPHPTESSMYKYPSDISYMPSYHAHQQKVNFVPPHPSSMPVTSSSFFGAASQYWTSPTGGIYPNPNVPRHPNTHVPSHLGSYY
# In short: (§1)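 Sequencing on an Illumina NextSeq500 followed washing, crosslinking with 0.1% formaldehyde, proximity ligation (BsaI/T4 ligase, 1 h, 37 °C) and PCR amplification of pools that had been incubated for 30 min at room temperature with 200 nmole of a random double-stranded 16-mer DNA library in Tris/NaCl/DTT/glycerol buffer. Each pool held DNA-barcoded human transcription factors, expressed in yeast as GST fusions and captured on glutathione beads, plus a tag-only sample. Binding signal is a hexamer's read frequency for a factor divided by its frequency in the tag-only sample.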
# [2] = target: T2, ELK1 (Homo sapiens, UniProt P19419 1-428); conditions: protein: recombinant; tags: N-terminal GST; dsDNA, one strand shown
# T2 sequence: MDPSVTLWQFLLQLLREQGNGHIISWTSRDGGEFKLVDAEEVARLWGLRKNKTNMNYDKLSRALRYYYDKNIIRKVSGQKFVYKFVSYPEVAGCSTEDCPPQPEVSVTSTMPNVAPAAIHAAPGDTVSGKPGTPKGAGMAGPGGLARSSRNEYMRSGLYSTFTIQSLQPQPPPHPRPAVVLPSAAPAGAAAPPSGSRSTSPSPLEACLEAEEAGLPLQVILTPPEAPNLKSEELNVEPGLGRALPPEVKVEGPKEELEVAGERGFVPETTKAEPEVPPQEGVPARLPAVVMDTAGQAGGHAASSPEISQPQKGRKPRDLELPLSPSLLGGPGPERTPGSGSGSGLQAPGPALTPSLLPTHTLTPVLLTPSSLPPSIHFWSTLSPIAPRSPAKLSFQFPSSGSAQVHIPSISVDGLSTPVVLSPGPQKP
# In short: as §1
# [3] = target: T3, GABPA (Homo sapiens, UniProt Q06546 1-454); conditions: protein: recombinant; tags: N-terminal GST; dsDNA, one strand shown
# T3 sequence: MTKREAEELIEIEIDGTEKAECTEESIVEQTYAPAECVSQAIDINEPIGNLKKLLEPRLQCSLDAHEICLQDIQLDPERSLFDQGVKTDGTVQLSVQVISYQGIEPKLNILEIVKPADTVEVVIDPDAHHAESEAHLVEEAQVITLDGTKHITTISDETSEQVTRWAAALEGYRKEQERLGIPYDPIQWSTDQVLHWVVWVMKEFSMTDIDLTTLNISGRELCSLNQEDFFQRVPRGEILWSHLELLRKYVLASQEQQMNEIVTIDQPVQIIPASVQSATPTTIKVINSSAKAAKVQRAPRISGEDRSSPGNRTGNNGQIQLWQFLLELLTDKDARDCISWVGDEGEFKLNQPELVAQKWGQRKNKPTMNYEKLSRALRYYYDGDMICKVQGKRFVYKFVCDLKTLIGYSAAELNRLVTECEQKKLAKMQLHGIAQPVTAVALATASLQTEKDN
# In short: as §1
# [4] = target: T4, ERG (Homo sapiens, UniProt P11308 1-479); conditions: protein: recombinant; tags: N-terminal GST; dsDNA, one strand shown
# T4 sequence: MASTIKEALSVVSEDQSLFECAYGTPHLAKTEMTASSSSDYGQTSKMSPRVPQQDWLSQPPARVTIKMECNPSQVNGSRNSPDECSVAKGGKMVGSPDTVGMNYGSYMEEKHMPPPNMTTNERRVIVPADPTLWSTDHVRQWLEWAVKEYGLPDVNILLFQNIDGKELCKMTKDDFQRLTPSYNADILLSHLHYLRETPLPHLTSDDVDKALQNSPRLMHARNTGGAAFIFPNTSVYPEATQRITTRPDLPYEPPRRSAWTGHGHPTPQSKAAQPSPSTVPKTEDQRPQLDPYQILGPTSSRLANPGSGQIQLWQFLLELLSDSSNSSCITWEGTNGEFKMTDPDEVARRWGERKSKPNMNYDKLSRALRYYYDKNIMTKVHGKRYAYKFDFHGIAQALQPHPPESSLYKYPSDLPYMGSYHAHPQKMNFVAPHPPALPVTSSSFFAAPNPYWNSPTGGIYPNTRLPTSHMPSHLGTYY
# In short: as §1
# [5] = target: ELF1 (Homo sapiens, UniProt P32519 1-619); conditions: protein: recombinant; tags: N-terminal GST; dsDNA, one strand shown
# In short: as §1
# [6] = target: T5, EHF (Homo sapiens, UniProt Q9NZC4 1-300); conditions: protein: recombinant; tags: N-terminal GST; dsDNA, one strand shown
# T5 sequence: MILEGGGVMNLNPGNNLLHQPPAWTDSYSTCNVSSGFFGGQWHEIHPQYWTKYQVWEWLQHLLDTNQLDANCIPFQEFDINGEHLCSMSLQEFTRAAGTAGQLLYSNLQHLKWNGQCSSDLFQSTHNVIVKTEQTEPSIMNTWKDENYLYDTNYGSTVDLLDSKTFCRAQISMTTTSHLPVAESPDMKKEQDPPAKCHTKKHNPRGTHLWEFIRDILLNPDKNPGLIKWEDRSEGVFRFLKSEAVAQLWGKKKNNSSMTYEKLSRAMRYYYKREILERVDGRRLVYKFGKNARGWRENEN
# In short: as §1
# [7] = target: SPI1 (Homo sapiens, UniProt P17947 1-270); conditions: protein: recombinant; tags: N-terminal GST; dsDNA, one strand shown
# In short: as §1
# [8] = target: SPIB (Homo sapiens, UniProt Q01892 1-262); conditions: protein: recombinant; tags: N-terminal GST; dsDNA, one strand shown
# In short: as §1
# [9] = target: T6, ELK3 (Homo sapiens, UniProt P41970 1-407); conditions: protein: recombinant; tags: N-terminal GST; dsDNA, one strand shown
# T6 sequence: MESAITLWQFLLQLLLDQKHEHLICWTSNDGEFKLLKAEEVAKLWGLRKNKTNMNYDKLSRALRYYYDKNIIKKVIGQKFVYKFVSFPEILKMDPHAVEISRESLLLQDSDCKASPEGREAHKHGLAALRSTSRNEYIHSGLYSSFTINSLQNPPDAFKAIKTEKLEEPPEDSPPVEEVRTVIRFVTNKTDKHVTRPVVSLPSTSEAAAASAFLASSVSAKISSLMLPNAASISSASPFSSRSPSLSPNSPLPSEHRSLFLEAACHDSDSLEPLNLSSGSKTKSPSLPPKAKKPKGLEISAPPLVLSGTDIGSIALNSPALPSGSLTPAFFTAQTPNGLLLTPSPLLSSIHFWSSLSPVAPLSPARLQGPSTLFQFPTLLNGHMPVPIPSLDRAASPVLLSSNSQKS
# In short: as §1
# [10] = target: T7, FEV (Homo sapiens, UniProt Q99581 1-238); conditions: protein: recombinant; tags: N-terminal GST; dsDNA, one strand shown
# T7 sequence: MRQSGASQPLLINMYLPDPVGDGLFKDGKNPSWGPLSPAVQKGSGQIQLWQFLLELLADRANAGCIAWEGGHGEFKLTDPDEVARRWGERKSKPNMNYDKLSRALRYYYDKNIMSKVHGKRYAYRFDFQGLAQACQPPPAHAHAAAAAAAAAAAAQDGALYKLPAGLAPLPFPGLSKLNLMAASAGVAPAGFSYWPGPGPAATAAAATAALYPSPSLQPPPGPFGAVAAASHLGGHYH
# In short: as §1
# [11] = target: ETV5 (Homo sapiens, UniProt P41161 1-510); conditions: protein: recombinant; tags: N-terminal GST; dsDNA, one strand shown
# In short: as §1
# [12] = target: HSF1 (Homo sapiens, UniProt Q00613 1-529); conditions: protein: recombinant; tags: N-terminal GST; chain copies: 3; dsDNA, one strand shown
# In short: as §1
# [13] = target: T8, SPIC (Homo sapiens, UniProt Q8N5J4 1-248); conditions: protein: recombinant; tags: N-terminal GST; dsDNA, one strand shown
# T8 sequence: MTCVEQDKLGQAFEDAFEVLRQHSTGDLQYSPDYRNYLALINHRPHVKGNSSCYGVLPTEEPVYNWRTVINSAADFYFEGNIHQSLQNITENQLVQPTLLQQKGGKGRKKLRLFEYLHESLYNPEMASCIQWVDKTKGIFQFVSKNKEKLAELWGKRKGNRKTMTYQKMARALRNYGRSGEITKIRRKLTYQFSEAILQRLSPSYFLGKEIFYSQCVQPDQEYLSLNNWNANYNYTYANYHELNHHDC
# In short: as §1
# [14] = target: ELF4 (Homo sapiens, UniProt Q99607 1-663); conditions: protein: recombinant; tags: N-terminal GST; dsDNA, one strand shown
# In short: as §1
# [15] = target: T9, ELK4 (Homo sapiens, UniProt P28324-2 1-405); conditions: protein: recombinant; tags: N-terminal GST; dsDNA, one strand shown
# T9 sequence: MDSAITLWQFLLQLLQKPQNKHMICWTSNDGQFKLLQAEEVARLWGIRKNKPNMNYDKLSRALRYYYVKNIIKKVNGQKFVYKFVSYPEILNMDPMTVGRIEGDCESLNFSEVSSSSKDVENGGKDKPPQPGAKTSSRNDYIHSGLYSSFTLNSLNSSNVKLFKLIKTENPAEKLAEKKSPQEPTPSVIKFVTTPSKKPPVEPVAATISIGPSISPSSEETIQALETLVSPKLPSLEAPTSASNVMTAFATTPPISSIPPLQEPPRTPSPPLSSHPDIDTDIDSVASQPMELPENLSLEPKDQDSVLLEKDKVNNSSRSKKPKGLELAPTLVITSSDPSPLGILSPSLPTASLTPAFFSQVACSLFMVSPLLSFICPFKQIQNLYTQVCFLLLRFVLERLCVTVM
# In short: as §1
# [16] = target: T10, ETV2 (Homo sapiens, UniProt O00321 1-342); conditions: protein: recombinant; tags: N-terminal GST; dsDNA, one strand shown
# T10 sequence: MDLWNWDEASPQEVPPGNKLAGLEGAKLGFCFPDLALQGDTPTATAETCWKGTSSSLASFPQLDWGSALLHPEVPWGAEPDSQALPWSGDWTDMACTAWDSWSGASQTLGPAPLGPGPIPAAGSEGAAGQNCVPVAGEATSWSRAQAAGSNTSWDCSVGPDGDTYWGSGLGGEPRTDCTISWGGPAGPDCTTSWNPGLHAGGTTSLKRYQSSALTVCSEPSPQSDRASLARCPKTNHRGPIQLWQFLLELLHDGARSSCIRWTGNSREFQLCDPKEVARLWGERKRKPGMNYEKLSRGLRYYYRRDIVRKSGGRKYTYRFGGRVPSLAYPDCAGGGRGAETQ
# In short: as §1
# [17] = target: T11, ELF3 (Homo sapiens, UniProt P78545 1-371); conditions: protein: recombinant; tags: N-terminal GST; dsDNA, one strand shown
# T11 sequence: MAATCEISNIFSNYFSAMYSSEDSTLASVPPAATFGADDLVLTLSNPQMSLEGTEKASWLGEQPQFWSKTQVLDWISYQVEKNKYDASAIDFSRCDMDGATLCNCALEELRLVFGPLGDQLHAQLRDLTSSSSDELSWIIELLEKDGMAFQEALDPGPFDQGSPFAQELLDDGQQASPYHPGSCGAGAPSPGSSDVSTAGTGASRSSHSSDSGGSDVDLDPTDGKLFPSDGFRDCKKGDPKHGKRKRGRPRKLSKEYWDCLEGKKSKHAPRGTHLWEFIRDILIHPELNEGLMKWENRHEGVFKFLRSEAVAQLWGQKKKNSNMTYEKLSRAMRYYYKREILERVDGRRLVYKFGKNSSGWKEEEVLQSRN
# In short: as §1
# [18] = target: CRX (Homo sapiens, UniProt O43186 1-299); conditions: protein: recombinant; tags: N-terminal GST; dsDNA, one strand shown
# In short: as §1
# [19] = target: ETV1 (Homo sapiens, UniProt P50549 1-477); conditions: protein: recombinant; tags: N-terminal GST; dsDNA, one strand shown
# In short: as §1
# Chain of ELF1 (P32519 whole entry): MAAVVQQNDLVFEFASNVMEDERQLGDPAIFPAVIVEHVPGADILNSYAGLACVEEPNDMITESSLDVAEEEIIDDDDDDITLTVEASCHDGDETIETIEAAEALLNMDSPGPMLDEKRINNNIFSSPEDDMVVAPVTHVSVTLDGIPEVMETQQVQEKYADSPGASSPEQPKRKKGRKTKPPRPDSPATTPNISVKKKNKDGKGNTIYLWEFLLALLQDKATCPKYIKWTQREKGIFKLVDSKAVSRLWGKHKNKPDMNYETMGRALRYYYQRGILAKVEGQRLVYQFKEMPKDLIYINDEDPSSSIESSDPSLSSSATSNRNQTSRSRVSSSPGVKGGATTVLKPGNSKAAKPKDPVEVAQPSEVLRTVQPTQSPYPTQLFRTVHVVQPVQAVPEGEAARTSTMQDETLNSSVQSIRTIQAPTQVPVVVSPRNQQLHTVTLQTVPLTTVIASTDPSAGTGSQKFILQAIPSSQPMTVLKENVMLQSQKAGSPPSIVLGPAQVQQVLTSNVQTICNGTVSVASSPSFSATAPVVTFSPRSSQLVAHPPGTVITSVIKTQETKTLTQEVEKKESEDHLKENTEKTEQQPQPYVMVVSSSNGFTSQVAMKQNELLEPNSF
# Chain of HSF1 (Q00613 whole entry): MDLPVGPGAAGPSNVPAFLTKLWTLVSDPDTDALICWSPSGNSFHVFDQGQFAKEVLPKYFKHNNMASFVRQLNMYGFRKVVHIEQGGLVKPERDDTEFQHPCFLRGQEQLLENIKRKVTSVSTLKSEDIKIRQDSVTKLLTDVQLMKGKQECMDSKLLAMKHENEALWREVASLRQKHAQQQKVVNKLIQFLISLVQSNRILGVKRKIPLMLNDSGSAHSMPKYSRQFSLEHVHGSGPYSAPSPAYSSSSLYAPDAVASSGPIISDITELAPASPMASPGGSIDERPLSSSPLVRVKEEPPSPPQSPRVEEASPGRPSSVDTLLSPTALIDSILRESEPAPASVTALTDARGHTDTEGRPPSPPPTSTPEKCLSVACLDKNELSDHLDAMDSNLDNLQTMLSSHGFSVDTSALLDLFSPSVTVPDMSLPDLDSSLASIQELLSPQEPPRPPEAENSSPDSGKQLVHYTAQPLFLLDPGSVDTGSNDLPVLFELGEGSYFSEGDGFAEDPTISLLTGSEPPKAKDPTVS
# Chain of CRX (O43186 whole entry): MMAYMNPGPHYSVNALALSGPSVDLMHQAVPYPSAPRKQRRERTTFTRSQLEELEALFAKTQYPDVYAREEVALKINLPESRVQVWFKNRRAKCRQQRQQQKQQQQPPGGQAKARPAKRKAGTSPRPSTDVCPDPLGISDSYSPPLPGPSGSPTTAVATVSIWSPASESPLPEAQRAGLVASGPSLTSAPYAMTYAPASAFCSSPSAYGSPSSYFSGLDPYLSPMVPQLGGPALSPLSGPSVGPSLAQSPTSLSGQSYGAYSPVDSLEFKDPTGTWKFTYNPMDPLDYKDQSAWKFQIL
# Chain of SPIB (Q01892 whole entry): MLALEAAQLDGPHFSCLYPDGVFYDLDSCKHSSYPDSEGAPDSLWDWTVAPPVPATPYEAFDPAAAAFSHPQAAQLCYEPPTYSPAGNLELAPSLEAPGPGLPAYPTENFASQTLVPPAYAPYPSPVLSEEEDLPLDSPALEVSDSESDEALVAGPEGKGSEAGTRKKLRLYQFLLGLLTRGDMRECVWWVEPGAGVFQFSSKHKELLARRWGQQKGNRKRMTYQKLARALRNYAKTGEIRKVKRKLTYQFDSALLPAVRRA
# Chain of ETV5 (P41161 whole entry): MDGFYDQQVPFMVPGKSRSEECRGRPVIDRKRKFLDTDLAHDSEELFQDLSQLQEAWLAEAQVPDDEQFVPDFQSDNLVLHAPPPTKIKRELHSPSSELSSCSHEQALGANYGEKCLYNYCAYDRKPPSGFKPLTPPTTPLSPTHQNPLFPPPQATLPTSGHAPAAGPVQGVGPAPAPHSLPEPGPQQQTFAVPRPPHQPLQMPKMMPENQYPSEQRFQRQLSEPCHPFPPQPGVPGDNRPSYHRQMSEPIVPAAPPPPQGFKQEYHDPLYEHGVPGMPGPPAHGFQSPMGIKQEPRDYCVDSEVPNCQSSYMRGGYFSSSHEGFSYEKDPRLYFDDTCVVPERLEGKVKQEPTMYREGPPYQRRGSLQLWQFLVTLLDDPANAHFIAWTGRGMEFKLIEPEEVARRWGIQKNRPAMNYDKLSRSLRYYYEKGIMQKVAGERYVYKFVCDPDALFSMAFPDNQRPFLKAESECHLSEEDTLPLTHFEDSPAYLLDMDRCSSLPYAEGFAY
# Chain of ELF4 (Q99607 whole entry): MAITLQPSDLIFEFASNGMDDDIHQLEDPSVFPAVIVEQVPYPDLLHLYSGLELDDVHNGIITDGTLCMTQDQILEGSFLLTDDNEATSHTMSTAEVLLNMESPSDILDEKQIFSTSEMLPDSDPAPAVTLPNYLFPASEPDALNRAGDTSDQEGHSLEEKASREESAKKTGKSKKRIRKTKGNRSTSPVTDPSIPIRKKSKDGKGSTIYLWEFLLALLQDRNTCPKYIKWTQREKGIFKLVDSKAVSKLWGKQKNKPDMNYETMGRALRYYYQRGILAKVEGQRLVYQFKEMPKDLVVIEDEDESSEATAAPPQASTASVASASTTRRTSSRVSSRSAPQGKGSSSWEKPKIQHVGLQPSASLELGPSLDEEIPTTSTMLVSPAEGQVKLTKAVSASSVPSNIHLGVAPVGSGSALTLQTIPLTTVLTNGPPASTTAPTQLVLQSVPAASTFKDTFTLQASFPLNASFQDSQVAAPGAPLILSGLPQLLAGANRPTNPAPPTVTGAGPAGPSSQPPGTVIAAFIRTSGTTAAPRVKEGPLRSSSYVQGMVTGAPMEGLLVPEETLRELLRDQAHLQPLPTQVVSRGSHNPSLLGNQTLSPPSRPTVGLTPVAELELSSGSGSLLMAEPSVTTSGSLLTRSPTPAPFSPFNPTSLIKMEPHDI
# Chain of ETV1 (P50549 whole entry): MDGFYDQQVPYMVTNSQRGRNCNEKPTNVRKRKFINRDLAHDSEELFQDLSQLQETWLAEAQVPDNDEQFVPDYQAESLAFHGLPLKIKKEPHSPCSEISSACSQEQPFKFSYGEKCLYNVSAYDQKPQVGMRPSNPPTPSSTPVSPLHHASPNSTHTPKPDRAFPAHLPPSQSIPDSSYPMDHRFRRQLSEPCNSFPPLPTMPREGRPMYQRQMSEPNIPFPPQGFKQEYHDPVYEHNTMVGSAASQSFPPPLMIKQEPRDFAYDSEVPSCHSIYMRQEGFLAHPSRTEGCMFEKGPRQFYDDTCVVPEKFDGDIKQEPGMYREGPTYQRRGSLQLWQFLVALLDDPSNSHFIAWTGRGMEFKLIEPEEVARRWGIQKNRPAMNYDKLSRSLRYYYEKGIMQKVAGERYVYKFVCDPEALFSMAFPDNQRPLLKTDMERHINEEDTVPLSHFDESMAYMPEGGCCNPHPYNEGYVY
sequence,measurement,setting,value
TTCTTC,binding signal,[1],"1.92 fold enrichment (6-mer frequency, TF over GST control)"
same,binding signal,[2],"1.87 fold enrichment (6-mer frequency, TF over GST control)"
same,binding signal,[3],"1.79 fold enrichment (6-mer frequency, TF over GST control)"
same,binding signal,[4],"1.87 fold enrichment (6-mer frequency, TF over GST control)"
same,binding signal,[5],"1.85 fold enrichment (6-mer frequency, TF over GST control)"
same,binding signal,[6],"1.75 fold enrichment (6-mer frequency, TF over GST control)"
same,binding signal,[7],"1.8 fold enrichment (6-mer frequency, TF over GST control)"
same,binding signal,[8],"1.9 fold enrichment (6-mer frequency, TF over GST control)"
same,binding signal,[9],"2.25 fold enrichment (6-mer frequency, TF over GST control)"
same,binding signal,[10],"1.66 fold enrichment (6-mer frequency, TF over GST control)"
same,binding signal,[11],"1.87 fold enrichment (6-mer frequency, TF over GST control)"
same,binding signal,[12],"2.07 fold enrichment (6-mer frequency, TF over GST control)"
same,binding signal,[13],"1.74 fold enrichment (6-mer frequency, TF over GST control)"
same,binding signal,[14],"1.81 fold enrichment (6-mer frequency, TF over GST control)"
same,binding signal,[15],"1.69 fold enrichment (6-mer frequency, TF over GST control)"
same,binding signal,[16],"1.83 fold enrichment (6-mer frequency, TF over GST control)"
same,binding signal,[17],"1.74 fold enrichment (6-mer frequency, TF over GST control)"
same,binding signal,[18],"1.44 fold enrichment (6-mer frequency, TF over GST control)"
same,binding signal,[19],"1.9 fold enrichment (6-mer frequency, TF over GST control)"
